# Test results taken from PubChem BioAssay AID2284136 (EPA ToxCast).
# Activity calls are given as the source filed them. How the source made its calls: active means hit-call score of the fitted dose curve at least 0.9, where 1 is the maximum; inactive means score below 0.9.
# Target: Tyrosine-protein phosphatase non-receptor type 11 (Homo sapiens) (UniProt Q06124)
# Assay: ERF_FR_ENZ_hPTPN11: Eurofins (ERF) Enzymatic Assay for human Phosphatase Receptor (PTPN11/SHP2)
# Procedure: ERF_FR_ENZ_hPTPN11 is a biochemical, single-readout assay that uses extracted gene-proteins in a cell-free assay. Measurements were taken 0.5 hour after chemical dosing in a 96-well plate. See SHP2 Human Phosphatase Enzymatic Assay, PhosphataseProfiler.ERF_FR_ENZ_hPTPN11 is an assay component calculated from the ERF_FR_ENZ_hPTPN11 assay. It is designed to measure enzyme activity using a type of enzyme reporter as detected by fluorescence intensity with spectrophotometry technology.Data from the assay component ERF_FR_ENZ_hPTPN11 was analyzed at the assay endpoint, ERF_FR_ENZ_hPTPN11, in the positive analysis fitting direction relative to DMSO as the negative control and baseline of activity. Using a type of enzyme reporter, loss-of-signal activity can be used to understand changes in enzymatic activity as they relate to gene PTPN11. To generalize the intended target to other relatable targets, this assay endpoint is annotated to the phosphatase intended target family, where the subfamily is protein tyrosine phosphatase.
# Human recombinant phosphatase PTPN11 (SHP-2) expressed in E. coli is used. Test compound and/or vehicle is preincubated with 45 ng/ml enzymeo for 15 minutes at 37 C in modified HEPES buffer pH 7.2. The reaction is initiated by addition of 100 uM DiFMUP for 60 minutes. Determination of the amount of DiFMU formed is read spectrofluorimetrically at 358 nm/450 nm. […]
# Sequence of Tyrosine-protein phosphatase non-receptor type 11 (Homo sapiens) (Q06124 whole entry, looked up): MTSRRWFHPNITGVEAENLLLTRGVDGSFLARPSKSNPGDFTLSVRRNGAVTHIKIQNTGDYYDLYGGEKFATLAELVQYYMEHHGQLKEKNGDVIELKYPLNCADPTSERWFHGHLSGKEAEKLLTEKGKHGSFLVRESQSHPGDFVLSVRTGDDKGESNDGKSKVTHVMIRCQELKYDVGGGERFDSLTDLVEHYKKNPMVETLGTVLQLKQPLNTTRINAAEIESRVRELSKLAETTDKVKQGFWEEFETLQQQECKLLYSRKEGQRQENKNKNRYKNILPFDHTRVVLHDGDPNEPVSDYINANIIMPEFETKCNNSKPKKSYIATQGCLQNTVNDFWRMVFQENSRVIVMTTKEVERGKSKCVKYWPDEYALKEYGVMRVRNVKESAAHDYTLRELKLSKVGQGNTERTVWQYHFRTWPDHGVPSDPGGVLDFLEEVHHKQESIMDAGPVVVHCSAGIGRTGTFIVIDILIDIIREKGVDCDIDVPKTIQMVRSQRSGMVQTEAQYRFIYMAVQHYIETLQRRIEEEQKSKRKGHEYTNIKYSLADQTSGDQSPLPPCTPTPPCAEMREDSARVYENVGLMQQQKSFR
row,SMILES,AC50
1,O=C(/C=C/c1ccc(O)cc1)CC(=O)/C=C/c1ccc(O)cc1,0.28 nM (active)
